Drawing on the supplement of paper PMC7156485, this text covers cell number and H1.0 immunofluorescence intensity for 26 molecules.

What all share (conditions): concentration: 10 µM; 24 h
The subject of assay [1] is HCC1569. Kind of assay: cell number relative to DMSO (% of DMSO); higher = more cells (less growth inhibition / toxicity). The gist of the method: (§1)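 After 24 h at 37 °C with compounds at 10 µM, in triplicate, HCC1569 and TDF cells were fixed with 3.7% formaldehyde. Immunostaining used a rabbit anti-H1.0 antibody and an AlexaFluor 647 secondary, with DAPI, and six fields per well were imaged at ×10. H1.0 nuclear intensity or cell number is presented as percent of the plate control, from the median of replicates, with HCC1569 values smoothed for positional effects.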

The test system of assay [2] is TDF. Described as above. The gist of the method: as §1
Assay [3] relates to TDF. The assay is described as follows: H1.0 immunofluorescence intensity relative to DMSO (% of DMSO); higher = stronger H1.0 induction, active = 120 or more. The gist of the method:
as §1

The test system of assay [4] is HCC1569. Kind of assay: H1.0 immunofluorescence intensity relative to DMSO (% of DMSO); higher = stronger H1.0 induction, active = 140 or more. In outline:
as §1

± gives the standard deviation of the averaged measurements.
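Wherever H1.0 immunofluorescence intensity relative to DMSO is given: TDF is a line of transformed human dermal fibroblasts of mesenchymal origin.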
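Wherever cell number relative to DMSO is given: TDF denotes transformed human dermal fibroblasts of mesenchymal origin.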

Take `CCCCCCCCCCCCCCCCCC(=O)NCC(COP(=O)([O-])OCC[N+](C)(C)C)OC` (racemic) [rac-2-Methoxy-3-octadecanamido-1-propylphosphocholine]: the cell number with HCC1569 [1] came to 101; in the assay with TDF [2], 84.5. The H1.0 immunofluorescence intensity in the assay with TDF [3] was 95.2 (inactive); in the assay on HCC1569 [4] it was 101 (inactive).

Turning to `CCCCc1ncc(C=C(Cc2cccs2)C(=O)O)n1Cc1ccc(C(=O)O)cc1.CS(=O)(=O)O` [Eprosartan mesylate], the figures for the cell number in the assay on HCC1569 [1] and in the assay with TDF [2] were 97.1 and 91.7, respectively. Besides, the figures for the H1.0 immunofluorescence intensity with TDF [3] and with HCC1569 [4] were 96.4 (inactive) and 97.4 (inactive), respectively.

Turning to `CCCCCCCCCCOCCC(=O)O` [4-Oxatetradecanoic acid], the cell number with HCC1569 [1] turned out to be 102; with TDF [2], 110. For the same molecule, the H1.0 immunofluorescence intensity in the assay on TDF [3] is 95.6 (inactive); in the assay on HCC1569 [4] it was 103 (inactive).

Take `C[N+](C)(C)C(Cc1c[nH]c(=S)[nH]1)C(=O)[O-]` [L-Ergothioneine]: the cell number worked out at 107 with HCC1569 [1] and 102 in the assay with TDF [2]. Moreover, the figures for the H1.0 immunofluorescence intensity in the assay with TDF [3] and with HCC1569 [4] were 101 (inactive) and 100 (inactive), respectively.

As for `CN(C)CCCSc1ccccc1NC(=O)C=Cc1ccccc1` [Cinanserin], the cell number in the assay with HCC1569 [1] worked out at 103; in the assay with TDF [2], 102. Also, the H1.0 immunofluorescence intensity is 102 (inactive) in the assay with TDF [3] and 107 (inactive) with HCC1569 [4].

For `CCN(CC)CCCCN1c2ccccc2Oc2ccc(Cl)cc21.Cl`, the values for the cell number in the assay on HCC1569 [1] and in the assay with TDF [2] were 88.8 and 86.3, respectively. The H1.0 immunofluorescence intensity in the assay on TDF [3] was 110 (inactive); in the assay with HCC1569 [4] it was 159 (active).

`CC(=O)SC1CC2=CC(=O)CCC2(C)C2CCC3(C)C(CCC34CCC(=O)O4)C12` (centres undefined) [Spironolactone]: the cell number with HCC1569 [1] was 99.1 ± 3.8; in the assay with TDF [2], 105 ± 7.3. The H1.0 immunofluorescence intensity was 92.2 (inactive) with TDF [3] and 104 (inactive) in the assay with HCC1569 [4].

As for `O=C(O)c1cn(C2CC2)c2cc(N3C[C@@H]4C[C@H]3CN4)c(F)cc2c1=O`, the cell number amounted to 99.1 in the assay with HCC1569 [1] and 109 with TDF [2]. Besides, the H1.0 immunofluorescence intensity with TDF [3] was 91.9 (inactive); with HCC1569 [4], 102 (inactive).

As for `CNCC(O)C(O)C(O)C(O)CO` (centres undefined) [Meglumine], the cell number with HCC1569 [1] came to 103; with TDF [2], 120. Also, the H1.0 immunofluorescence intensity is 99.3 (inactive) with TDF [3] and 92.4 (inactive) with HCC1569 [4].

In the case of `CC(=O)N[C@@H](CS)C(=O)O` [N-Acetyl-L-Cysteine], the cell number is 98.1 in the assay on HCC1569 [1] and 115 with TDF [2]. Besides, the H1.0 immunofluorescence intensity was 109 (inactive) in the assay on TDF [3] and 118 (inactive) in the assay on HCC1569 [4].

As to `CC(C)NCC(O)c1ccc(O)c(O)c1.O=C(O)C(O)C(O)C(=O)O` (stereo not drawn) [R(-)-Isoproterenol (+)-bitartrate], the cell number with HCC1569 [1] amounted to 99.2; with TDF [2], 79.3. Besides, the H1.0 immunofluorescence intensity in the assay with TDF [3] is 99 (inactive); with HCC1569 [4], 120 (inactive).

On to `NCC(O)c1ccc(O)c(O)c1.O=C(O)C(O)C(O)C(=O)O` (stereo not drawn) [Norepinephrine-(+)-tartrate L (-)], for which the cell number with HCC1569 [1] is 100; with TDF [2], 99.2. In addition, the H1.0 immunofluorescence intensity with TDF [3] was 91.4 (inactive); in the assay on HCC1569 [4], 105 (inactive).

As to `COc1cc2ncnc(Nc3cccc(Cl)c3)c2cc1OC`, the cell number with HCC1569 [1] is 83.8; in the assay with TDF [2] it was 88. Also, the values for the H1.0 immunofluorescence intensity in the assay with TDF [3] and in the assay with HCC1569 [4] were 99.4 (inactive) and 111 (inactive), respectively.

`O=C1CCc2ccc(OCCCCN3CCN(c4cccc(Cl)c4Cl)CC3)cc2N1` [Aripiprazole]: the values for the cell number in the assay on HCC1569 [1] and with TDF [2] were 95.5 and 97, respectively. Moreover, the H1.0 immunofluorescence intensity in the assay on TDF [3] is 96.2 (inactive); with HCC1569 [4], 126 (inactive).

For the molecule `COc1ccc(C=Cc2cc(O)cc(OC3OC(CO)C(O)C(O)C3O)c2)cc1O` (centres undefined) [Rhapontin], the results for the cell number in the assay on HCC1569 [1] and with TDF [2] were 99.2 and 104, respectively. For the same molecule, the H1.0 immunofluorescence intensity with TDF [3] was 96 (inactive); with HCC1569 [4] it was 83.7 (inactive).

Consider `CCCCCC(O)C=CC1C(O)CC(O)C1CC=CCCCC(=O)O` (centres undefined) [9a,11b Prostaglandin F2], for which the cell number in the assay on HCC1569 [1] was 106; with TDF [2], 99.4. The figures for the H1.0 immunofluorescence intensity in the assay with TDF [3] and with HCC1569 [4] were 94.2 (inactive) and 101 (inactive), respectively.

As for `Cc1c(C)c2c(c(C)c1OC(=O)CCC(=O)O)CCC(C)(CCCC(C)CCCC(C)CCCC(C)C)O2` (centres undefined) [Tocopherol succinate], the cell number in the assay with HCC1569 [1] came out at 98.1; in the assay on TDF [2], 109. Also, the H1.0 immunofluorescence intensity with TDF [3] was 94.4 (inactive); in the assay on HCC1569 [4] it was 102 (inactive).

As for `CC(C=CC1=C(C)CCCC1(C)C)=CC=CC(C)=CC(=O)O` [Retinoic Acid], the results for the cell number with HCC1569 [1] and in the assay on TDF [2] were 98.1 ± 2.9 and 109 ± 5.1, respectively. Further, the H1.0 immunofluorescence intensity in the assay on TDF [3] was 90.8 (inactive); in the assay on HCC1569 [4], 121 (inactive).

As for `OB1OCc2cc(F)ccc21` [5-fluoro-2,1-benzoxaborol-1(3H)-ol], the cell number in the assay with HCC1569 [1] and in the assay with TDF [2] was 104 each time. Further, the H1.0 immunofluorescence intensity is 95.6 (inactive) with TDF [3] and 98.5 (inactive) in the assay on HCC1569 [4].

In the case of `CC1=C(C)C(=O)C(CCCCC#CCCCC#CCO)=C(C)C1=O` [Docebenone], the cell number is 93.3 with HCC1569 [1] and 75.3 in the assay with TDF [2]. The H1.0 immunofluorescence intensity is 103 (inactive) in the assay on TDF [3] and 110 (inactive) with HCC1569 [4].

`CC1CS(=O)(=O)CCN1/N=C/c1ccc([N+](=O)[O-])o1` (centres undefined): the cell number in the assay with HCC1569 [1] amounted to 96.4; in the assay with TDF [2], 102. Also, the H1.0 immunofluorescence intensity was 98.5 (inactive) with TDF [3] and 95.5 (inactive) in the assay on HCC1569 [4].

For the molecule `CC[N+](C)(C)c1cccc(O)c1.[Cl-]` [Edrophonium chloride], the cell number with HCC1569 [1] is 102; in the assay with TDF [2], 113. Moreover, the H1.0 immunofluorescence intensity with TDF [3] is 96.1 (inactive); in the assay with HCC1569 [4], 95.7 (inactive).

`CC(CN1c2ccccc2Sc2ccccc21)N(C)C.Cl` (centres undefined) [Promethazine hydrochloride]: the cell number in the assay with HCC1569 [1] was found to be 105; in the assay on TDF [2], 96.9. For the same molecule, the values for the H1.0 immunofluorescence intensity with TDF [3] and in the assay on HCC1569 [4] were 109 (inactive) and 106 (inactive), respectively.

Consider `NCCS(=O)O` [Hypotaurine], for which the cell number in the assay with HCC1569 [1] and in the assay with TDF [2] was 106 throughout. Also, the H1.0 immunofluorescence intensity in the assay on TDF [3] is 96.6 (inactive); in the assay with HCC1569 [4] it was 88.6 (inactive).

Turning to `CC(O)C1C(=O)N2C(C(=O)O)=C(SC3CNC(C(=O)N(C)C)C3)C(C)C12` (centres undefined) [Meropenem], the cell number came out at 105 in the assay with HCC1569 [1] and 98.2 in the assay on TDF [2]. Besides, the H1.0 immunofluorescence intensity in the assay on TDF [3] is 97 (inactive); with HCC1569 [4], 94.3 (inactive).

For `O=c1[nH]c(=O)n([C@H]2C[C@H](O)[C@@H](CO)O2)cc1/C=C/Br` [(E)-5-(2-Bromovinyl)-2'-deoxyuridine], the cell number with HCC1569 [1] worked out at 104; in the assay on TDF [2], 100. Besides, the H1.0 immunofluorescence intensity in the assay with TDF [3] was 97.3 (inactive); in the assay on HCC1569 [4], 87.7 (inactive).
